Test results published in PMC7862700, “An all-to-all approach to the identification of sequence-specific readers for epigenetic DNA modifications on cytosine”.

Legend:
Test in all cases: DAPPL (digital affinity profiling via proximity ligation, sequencing); 10 mM Tris-HCl pH 7.5, 50 mM NaCl, 1 mM DTT, 4% glycerol, room temperature, 30 min; GST-TFs on glutathione beads, 16-mer random dsDNA library, 0.1% formaldehyde crosslink after washing; high values mean tight binding
Conditions in all cases: protein: recombinant; tags: N-terminal GST; dsDNA, one strand shown
ERF = molecular target: T1, ERF (Homo sapiens, UniProt P50548 1-548)
T1 sequence: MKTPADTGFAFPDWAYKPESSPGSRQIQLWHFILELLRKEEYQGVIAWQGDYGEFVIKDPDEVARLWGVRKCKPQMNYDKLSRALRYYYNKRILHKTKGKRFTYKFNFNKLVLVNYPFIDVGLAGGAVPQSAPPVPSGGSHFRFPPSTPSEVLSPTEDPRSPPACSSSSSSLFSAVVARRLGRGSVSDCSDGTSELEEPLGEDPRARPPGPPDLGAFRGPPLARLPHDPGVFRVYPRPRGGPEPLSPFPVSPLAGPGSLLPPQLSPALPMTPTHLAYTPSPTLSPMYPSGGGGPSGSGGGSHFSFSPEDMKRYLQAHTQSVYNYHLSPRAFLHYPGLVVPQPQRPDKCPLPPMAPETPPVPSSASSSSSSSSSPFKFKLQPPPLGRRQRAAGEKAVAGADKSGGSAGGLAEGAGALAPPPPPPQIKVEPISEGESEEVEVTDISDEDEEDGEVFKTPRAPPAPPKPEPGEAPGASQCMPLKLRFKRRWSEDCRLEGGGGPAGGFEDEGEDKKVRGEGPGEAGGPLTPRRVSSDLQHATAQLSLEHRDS
Outline: (§1)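 Binding signal is defined as a hexamer's read frequency for one factor over its frequency for the tag-only sample. To obtain reads, GST-fused human transcription factors were expressed in yeast, captured on glutathione beads, barcoded with DNA and pooled with that sample. Pools met 200 nmole of a 16-mer random double-stranded DNA library in Tris/NaCl/DTT/glycerol buffer for 30 min at room temperature before washing, 0.1% formaldehyde crosslinking, proximity ligation (BsaI/T4 ligase, 1 h, 37 °C), PCR and Illumina NextSeq500 sequencing.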

ETV3L = molecular target: T2, ETV3L (Homo sapiens, UniProt Q6ZN32 1-361)
T2 sequence: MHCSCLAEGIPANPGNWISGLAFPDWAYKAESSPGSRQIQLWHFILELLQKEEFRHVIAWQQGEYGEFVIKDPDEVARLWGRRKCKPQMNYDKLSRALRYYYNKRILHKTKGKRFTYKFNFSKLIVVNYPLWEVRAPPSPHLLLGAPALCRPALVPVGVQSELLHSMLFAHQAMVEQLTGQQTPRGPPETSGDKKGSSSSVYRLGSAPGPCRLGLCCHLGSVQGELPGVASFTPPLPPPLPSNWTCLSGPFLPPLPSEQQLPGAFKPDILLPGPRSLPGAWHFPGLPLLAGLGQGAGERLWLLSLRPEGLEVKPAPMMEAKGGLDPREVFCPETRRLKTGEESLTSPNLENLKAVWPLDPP
Outline: as §1

ETS2 = molecular target: T3, ETS2 (Homo sapiens, UniProt P15036 1-469)
T3 sequence: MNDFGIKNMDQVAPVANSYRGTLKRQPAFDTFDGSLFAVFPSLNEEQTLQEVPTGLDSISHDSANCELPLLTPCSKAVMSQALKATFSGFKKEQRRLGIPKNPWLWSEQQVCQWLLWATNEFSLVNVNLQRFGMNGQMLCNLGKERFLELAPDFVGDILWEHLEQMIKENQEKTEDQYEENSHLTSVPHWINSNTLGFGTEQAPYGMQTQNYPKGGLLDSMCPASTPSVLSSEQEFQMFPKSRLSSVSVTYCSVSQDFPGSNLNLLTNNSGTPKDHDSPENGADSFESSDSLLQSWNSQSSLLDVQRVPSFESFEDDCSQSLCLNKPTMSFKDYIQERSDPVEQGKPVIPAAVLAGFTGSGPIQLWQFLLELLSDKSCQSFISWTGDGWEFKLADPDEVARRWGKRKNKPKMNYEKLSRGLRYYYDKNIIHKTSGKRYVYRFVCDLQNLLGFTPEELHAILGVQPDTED
Outline: as §1

SPDEF = molecular target: T4, SPDEF (Homo sapiens, UniProt O95238 1-335)
T4 sequence: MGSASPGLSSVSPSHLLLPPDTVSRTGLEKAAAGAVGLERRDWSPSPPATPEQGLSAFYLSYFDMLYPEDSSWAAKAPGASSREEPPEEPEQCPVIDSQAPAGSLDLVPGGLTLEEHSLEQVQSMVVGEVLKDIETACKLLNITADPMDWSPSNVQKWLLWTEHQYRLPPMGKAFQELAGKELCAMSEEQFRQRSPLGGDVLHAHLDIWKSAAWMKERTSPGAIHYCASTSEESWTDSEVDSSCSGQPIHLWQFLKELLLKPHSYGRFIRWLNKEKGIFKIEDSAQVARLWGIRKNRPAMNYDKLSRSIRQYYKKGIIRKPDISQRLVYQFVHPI
Outline: as §1

ETV7 = molecular target: T5, ETV7 (Homo sapiens, UniProt Q9Y603 1-341)
T5 sequence: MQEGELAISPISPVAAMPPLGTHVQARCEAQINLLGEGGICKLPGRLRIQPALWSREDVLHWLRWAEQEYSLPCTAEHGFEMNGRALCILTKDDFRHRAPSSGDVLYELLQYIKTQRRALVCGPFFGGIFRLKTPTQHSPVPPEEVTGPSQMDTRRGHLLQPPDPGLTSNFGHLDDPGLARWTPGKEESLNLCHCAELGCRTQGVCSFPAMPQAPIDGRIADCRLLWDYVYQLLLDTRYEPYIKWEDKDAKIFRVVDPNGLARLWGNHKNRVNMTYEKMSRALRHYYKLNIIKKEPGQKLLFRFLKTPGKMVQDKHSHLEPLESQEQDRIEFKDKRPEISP
Outline: as §1

ELF5 = molecular target: T6, ELF5 (Homo sapiens, UniProt Q9UKW6-2 1-255)
T6 sequence: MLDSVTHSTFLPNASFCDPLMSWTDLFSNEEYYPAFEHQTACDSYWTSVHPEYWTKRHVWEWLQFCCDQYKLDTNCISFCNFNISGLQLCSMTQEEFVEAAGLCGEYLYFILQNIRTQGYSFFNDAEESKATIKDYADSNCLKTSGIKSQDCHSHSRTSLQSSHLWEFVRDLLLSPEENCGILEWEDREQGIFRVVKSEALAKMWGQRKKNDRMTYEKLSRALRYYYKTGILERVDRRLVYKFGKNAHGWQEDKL
Outline: as §1

ETV3 = molecular target: T7, ETV3 (Homo sapiens, UniProt P41162-2 1-143)
T7 sequence: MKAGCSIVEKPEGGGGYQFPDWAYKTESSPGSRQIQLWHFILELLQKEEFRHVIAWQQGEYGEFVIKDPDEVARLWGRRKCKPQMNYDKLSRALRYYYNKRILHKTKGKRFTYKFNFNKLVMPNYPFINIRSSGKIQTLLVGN
Outline: as §1

ETV6 = ETV6 (Homo sapiens, UniProt P41212 1-452)
Outline: as §1

Chain of ETV6 (P41212 whole entry): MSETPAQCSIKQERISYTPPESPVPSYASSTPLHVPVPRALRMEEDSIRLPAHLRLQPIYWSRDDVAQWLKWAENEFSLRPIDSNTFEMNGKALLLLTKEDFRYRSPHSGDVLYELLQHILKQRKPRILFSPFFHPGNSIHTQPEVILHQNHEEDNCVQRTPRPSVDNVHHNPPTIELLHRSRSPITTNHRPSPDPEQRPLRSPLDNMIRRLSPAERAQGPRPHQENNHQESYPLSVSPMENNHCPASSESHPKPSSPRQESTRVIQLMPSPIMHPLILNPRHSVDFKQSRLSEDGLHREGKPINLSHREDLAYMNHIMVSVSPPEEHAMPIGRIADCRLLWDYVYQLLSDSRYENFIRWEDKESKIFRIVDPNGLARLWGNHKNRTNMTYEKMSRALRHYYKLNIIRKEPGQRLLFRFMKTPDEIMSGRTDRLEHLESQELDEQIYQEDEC

Row | Sequence | binding signal (ERF) | binding signal (ETV3L) | binding signal (ETS2) | binding signal (SPDEF) | binding signal (ETV7) | binding signal (ELF5) | binding signal (ETV3) | binding signal (ETV6)
1 | AAGCAT | 1.19 fold enrichment (6-mer frequency, TF over GST control) | 1.09 fold enrichment (6-mer frequency, TF over GST control) | 1.2 fold enrichment (6-mer frequency, TF over GST control) | 1.08 fold enrichment (6-mer frequency, TF over GST control) | 1.14 fold enrichment (6-mer frequency, TF over GST control) | 1.06 fold enrichment (6-mer frequency, TF over GST control) | 1.13 fold enrichment (6-mer frequency, TF over GST control) | 1.14 fold enrichment (6-mer frequency, TF over GST control)
2 | TTTCTA | 1.32 fold enrichment (6-mer frequency, TF over GST control) | 1.3 fold enrichment (6-mer frequency, TF over GST control) | 1.37 fold enrichment (6-mer frequency, TF over GST control) | 1.39 fold enrichment (6-mer frequency, TF over GST control) | 1.37 fold enrichment (6-mer frequency, TF over GST control) | 1.31 fold enrichment (6-mer frequency, TF over GST control) | 1.38 fold enrichment (6-mer frequency, TF over GST control) | 1.25 fold enrichment (6-mer frequency, TF over GST control)
3 | ATTTCC | 3.64 fold enrichment (6-mer frequency, TF over GST control) | 3.98 fold enrichment (6-mer frequency, TF over GST control) | 4.24 fold enrichment (6-mer frequency, TF over GST control) | 3.68 fold enrichment (6-mer frequency, TF over GST control) | 3.78 fold enrichment (6-mer frequency, TF over GST control) | 6.17 fold enrichment (6-mer frequency, TF over GST control) | 4.45 fold enrichment (6-mer frequency, TF over GST control) | 4.99 fold enrichment (6-mer frequency, TF over GST control)
4 | ATCACC | 1.13 fold enrichment (6-mer frequency, TF over GST control) | 1.17 fold enrichment (6-mer frequency, TF over GST control) | 1.05 fold enrichment (6-mer frequency, TF over GST control) | 1.12 fold enrichment (6-mer frequency, TF over GST control) | 1 fold enrichment (6-mer frequency, TF over GST control) | 1.01 fold enrichment (6-mer frequency, TF over GST control) | 1.12 fold enrichment (6-mer frequency, TF over GST control) | 1.06 fold enrichment (6-mer frequency, TF over GST control)
5 | TATACA | 1.34 fold enrichment (6-mer frequency, TF over GST control) | 1.3 fold enrichment (6-mer frequency, TF over GST control) | 1.37 fold enrichment (6-mer frequency, TF over GST control) | 1.44 fold enrichment (6-mer frequency, TF over GST control) | 1.35 fold enrichment (6-mer frequency, TF over GST control) | 1.29 fold enrichment (6-mer frequency, TF over GST control) | 1.31 fold enrichment (6-mer frequency, TF over GST control) | 1.25 fold enrichment (6-mer frequency, TF over GST control)
6 | TCCCTA | 1.43 fold enrichment (6-mer frequency, TF over GST control) | 1.39 fold enrichment (6-mer frequency, TF over GST control) | 1.32 fold enrichment (6-mer frequency, TF over GST control) | 1.4 fold enrichment (6-mer frequency, TF over GST control) | 1.16 fold enrichment (6-mer frequency, TF over GST control) | 1.67 fold enrichment (6-mer frequency, TF over GST control) | 1.38 fold enrichment (6-mer frequency, TF over GST control) | 1.17 fold enrichment (6-mer frequency, TF over GST control)
7 | TCCGAT | 1.25 fold enrichment (6-mer frequency, TF over GST control) | 1.22 fold enrichment (6-mer frequency, TF over GST control) | 1.28 fold enrichment (6-mer frequency, TF over GST control) | 1.34 fold enrichment (6-mer frequency, TF over GST control) | 1.27 fold enrichment (6-mer frequency, TF over GST control) | 1.27 fold enrichment (6-mer frequency, TF over GST control) | 1.35 fold enrichment (6-mer frequency, TF over GST control) | 1.39 fold enrichment (6-mer frequency, TF over GST control)
8 | CTACAC | 1.31 fold enrichment (6-mer frequency, TF over GST control) | 1.4 fold enrichment (6-mer frequency, TF over GST control) | 1.25 fold enrichment (6-mer frequency, TF over GST control) | 1.39 fold enrichment (6-mer frequency, TF over GST control) | 1.25 fold enrichment (6-mer frequency, TF over GST control) | 1.36 fold enrichment (6-mer frequency, TF over GST control) | 1.39 fold enrichment (6-mer frequency, TF over GST control) | 1.36 fold enrichment (6-mer frequency, TF over GST control)
9 | TATTTT | 1.19 fold enrichment (6-mer frequency, TF over GST control) | 1.41 fold enrichment (6-mer frequency, TF over GST control) | 1.35 fold enrichment (6-mer frequency, TF over GST control) | 1.24 fold enrichment (6-mer frequency, TF over GST control) | 1.49 fold enrichment (6-mer frequency, TF over GST control) | 1.29 fold enrichment (6-mer frequency, TF over GST control) | 1.39 fold enrichment (6-mer frequency, TF over GST control) | 1.36 fold enrichment (6-mer frequency, TF over GST control)
